We go through 16 molecules from PubChem BioAssay AID1053126 (Broad Institute, 2014).

Results with a measured potency or affinity are listed apart. Unmarked numbers belong to inactive results.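 How the source made its calls: active means cell killing with a fitted half-effect concentration at or below twice the top valid dose; inconclusive means flat curve with 30 to 70 percent drop, or poor fit; inactive means the rest.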

The assay can be described thus: HEK293T cell cytotoxicity, dose response, cytotoxicity control, ATP luminescence, cherry-pick, set 6 (AID 1053126).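 Further: 0% = neutral control wells and -100% = mitoxantrone 10 µM positive control.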 The settings on record: HEK293T viability, CellTiter-Glo ATP luminescence, 72 h; series mostly up to 26 µM; activity change, negative = cytotoxicity: at the top concentration. On the technique in general: ATP-based viability assays read luminescence as a measure of living cells.
In the case of `CCC(=O)N1C(C(=O)NCc2ccc(OC)cc2)CSC1c1ccc(OC)cc1` (stereo unspecified), the “activity change, negative = cytotoxicity” value is -13.7%.

Consider `Cc1nc2ccc(S(=O)(=O)Nc3ccc(-c4nc5cccnc5s4)cc3)cc2s1`, for which the “activity change, negative = cytotoxicity” value was 31.4%. In the case of `CC(=O)c1cccc(-c2ccnc3c2CC(C(=O)NCc2ccc(F)c(F)c2)O3)c1` (stereo unspecified) it was -11.2%.

As for `CCc1nnc(NC(=O)c2ccc(-c3ccccc3F)o2)s1`, the “activity change, negative = cytotoxicity” value was -0.088%.

As to `CCCN1CCN(C(=O)c2ccc(CS(=O)c3ccc(Br)cc3)o2)CC1` (stereo unspecified), the “activity change, negative = cytotoxicity” value was 16.8%. As to `CCOC(=O)c1cc2c(=O)n3ccccc3nc2n(C(C)C)c1=NC(=O)c1ccco1`, the “activity change, negative = cytotoxicity” value is -13.2%.

Take `CN1CCc2c(sc(NC(=O)C3CCCCC3)c2C(N)=O)C1`: the “activity change, negative = cytotoxicity” value was -9.23%. Consider `S=c1[nH]c2ccc(Cc3ccc4[nH]c(=S)[nH]c4c3)cc2[nH]1`, for which the “activity change, negative = cytotoxicity” value is -20.1%. For the molecule `O=C(O)c1ccc(N/N=C/c2ccc(-c3ccccc3Cl)o2)cc1`, the “activity change, negative = cytotoxicity” value was -11.7%. For the molecule `Cc1cc(C)nc(SCC(=O)Nc2ccc(S(=O)(=O)Nc3onc(C)c3C)cc2)n1`, the “activity change, negative = cytotoxicity” value is -1.79%. Consider `CCCCN1C=C(C(=O)OC)C(c2ccccc2Cl)C(C(=O)OC)=C1`, for which the “activity change, negative = cytotoxicity” value is -13.7%. The result for `CCOC(=O)c1oc2c(CN3CCN(CCO)CC3)c(O)c(CC)cc2c(=O)c1-c1nc2ccccc2s1` reads -10.5%; that for `CC(=O)OC[C@@H]1CN(Cc2ccccc2)C[C@H](n2cnc3c(N(C)C(C)C)ncnc32)O1`, -10.5%. The result for `CC1CCCCN1Cc1c(O)ccc2c(=O)c(-c3nc4ccccc4s3)coc12` (stereo unspecified) reads -6.86%. In the case of `O=C(O)c1cccc(Nc2nc(-c3cc4ccccc4oc3=O)cs2)c1`, the “activity change, negative = cytotoxicity” value is -14.3%.

With `CCNC(=O)c1cc2c(=O)n3cccc(C)c3nc2n(Cc2ccc(C)cc2)c1=N`, the “activity change, negative = cytotoxicity” value was -19.1%.
